Experimental data: PubChem BioAssay (NCATS)
Results filed as inconclusive are left out. Active and inactive are the calls of the source. Calls follow the shape of the dose curve; as a rule, active = well fitted curve in the direction sought with a large enough effect; inconclusive = small, poorly fitted or top-dose-only effect, or another doubt; inactive = no such curve, though single readings can be large; an effect the other way counts as inactive or inconclusive.

What was measured:
[1] = Quantitative High-Throughput drug screen in 47 multiple myeloma cell lines against the NCATS MIPE library collection: NCIH929_DSMZ cell viability assay (AID 1918978); also: nearly all actives have a fitted effect of over 35% in size
Method in brief: (§1)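 500 cells/well; MIPE 4.0 drugs pin-transferred; 48 h, 37C, 5% CO2. CellTiter-Glo, 5 min RT, luminescence. Controls: DMSO 100%, media 0%.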

[2] = Quantitative High-Throughput drug screen in 47 multiple myeloma cell lines against the NCATS MIPE library collection: OCIMY1_PLB cell viability assay (AID 1918979); also: nearly all actives have a fitted effect of over 35% in size;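 as to viability: 100% = DMSO-only wells and 0% = cell-free media-only wells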
Method in brief: as §1

[3] = Quantitative High-Throughput drug screen in 47 multiple myeloma cell lines against the NCATS MIPE library collection: MM1S_ATCC cell viability assay (AID 1918980); also: nearly all actives have a fitted effect of over 45% in size
Method in brief: as §1

[4] = Quantitative High-Throughput drug screen in 47 multiple myeloma cell lines against the NCATS MIPE library collection: LP1_DSMZ cell viability assay (AID 1918982); also: nearly all actives have a fitted effect of over 35% in size
Method in brief: as §1

[5] = Quantitative High-Throughput drug screen in 47 multiple myeloma cell lines against the NCATS MIPE library collection: KMS28PE_JCRB cell viability assay (AID 1918983); also: nearly all actives have a fitted effect of over 35% in size
Method in brief: as §1

[6] = Quantitative High-Throughput drug screen in 47 multiple myeloma cell lines against the NCATS MIPE library collection: OCIMY7_PLB cell viability assay (AID 1918987); details: OCI-MY7 myeloma viability, CellTiter-Glo ATP, 48 h; viability (% of DMSO): at 45.8 µM (top of the series); also: nearly all actives have a fitted effect of over 65% in size
Method in brief: as §1

[7] = Quantitative High-Throughput drug screen in 47 multiple myeloma cell lines against the NCATS MIPE library collection: OCIMY5_PLB cell viability assay (AID 1918988); also: nearly all actives have a fitted effect of over 65% in size
Method in brief: as §1

[8] = Quantitative High-Throughput drug screen in 47 multiple myeloma cell lines against the NCATS MIPE library collection: OPM1_PLB cell viability assay (AID 1918989); also: nearly all actives have a fitted effect of over 40% in size
Method in brief: as §1

[9] = Quantitative High-Throughput drug screen in 47 multiple myeloma cell lines against the NCATS MIPE library collection: SKMM1_PLB cell viability assay (AID 1919863); details: SKMM1 myeloma viability, CellTiter-Glo ATP, 48 h; viability: active compounds read low; also: nearly all actives have a fitted effect of over 35% in size
Method in brief: as §1

[10] = Quantitative High-Throughput drug screen in 47 multiple myeloma cell lines against the NCATS MIPE library collection: VP6_DJ cell viability assay (AID 1919867); also: nearly all actives have a fitted effect of over 40% in size;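 as to viability (% of DMSO): 100% = DMSO-only wells and 0% = wells with media alone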
Method in brief: as §1

[11] = Quantitative High-Throughput drug screen in 47 multiple myeloma cell lines against the NCATS MIPE library collection: PE2_PLB cell viability assay (AID 1919869); also: nearly all actives have a fitted effect of over 35% in size
Method in brief: as §1

[12] = Quantitative High-Throughput drug screen in 47 multiple myeloma cell lines against the NCATS MIPE library collection: PCM6_Riken cell viability assay (AID 1919870); also: nearly all actives have a fitted effect of over 30% in size
Method in brief: as §1

[13] = Quantitative High-Throughput drug screen in 47 multiple myeloma cell lines against the NCATS MIPE library collection: RPMI8226_ATCC cell viability assay (AID 1919871); also: nearly all actives have a fitted effect of over 30% in size
Method in brief: as §1

[14] = Quantitative High-Throughput drug screen in 47 multiple myeloma cell lines against the NCATS MIPE library collection: MM1R_ATCC cell viability assay (AID 1918981); also: nearly all actives have a fitted effect of over 35% in size
Method in brief: as §1

[15] = Quantitative High-Throughput drug screen in 47 multiple myeloma cell lines against the NCATS MIPE library collection: L363_DSMZ cell viability assay (AID 1918984); also: nearly all actives have a fitted effect of over 40% in size
Method in brief: as §1

[16] = Quantitative High-Throughput drug screen in 47 multiple myeloma cell lines against the NCATS MIPE library collection: U266_ATCC cell viability assay (AID 1919864); also: nearly all actives have a fitted effect of over 35% in size;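 as to viability (% of DMSO control): 0% = media-only wells without cells and 100% = DMSO-only wells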
Method in brief: as §1

[17] = Quantitative High-Throughput drug screen in 47 multiple myeloma cell lines against the NCATS MIPE library collection: XG6_PLB cell viability assay (AID 1919865); also: nearly all actives have a fitted effect of over 40% in size
Method in brief: as §1

[18] = Quantitative High-Throughput drug screen in 47 multiple myeloma cell lines against the NCATS MIPE library collection: XG1_PLB cell viability assay (AID 1919866); also: nearly all actives have a fitted effect of over 35% in size
Method in brief: as §1

[19] = Quantitative High-Throughput drug screen in 47 multiple myeloma cell lines against the NCATS MIPE library collection: UTMC2_PLB cell viability assay (AID 1919868); details: CellTiter-Glo ATP luminescence, 48 h; viability (% of DMSO control): at 45.8 µM (top of the series); also: nearly all actives have a fitted effect of over 55% in size
Method in brief: as §1

[20] = Quantitative High-Throughput drug screen in 47 multiple myeloma cell lines against the NCATS MIPE library collection: KMS34_JCRB cell viability assay (AID 1918985); also: nearly all actives have a fitted effect of over 40% in size
Method in brief: as §1
Potency is read from the fitted curve at half-maximal effect.

CNC(=O)c1ccccc1Sc1ccc2c(C=Cc3ccccn3)n[nH]c2c1
inactive: Potency [2]
active: Potency [1] 20.9 µM | Potency [3] 16.6 µM | Potency [4] 23.5 µM | Potency [5] 5.26 µM | Potency [6] 2.64 µM | Potency [7] 0.935 µM | Potency [8] 18.7 µM | Potency [9] 13.2 µM | Potency [10] 14.8 µM | Potency [11] 20.9 µM | Potency [12] 7.43 µM | Potency [13] 18.7 µM

NC1CCC(Nc2nc(Nc3ccc(C(=O)N4CCCCC4)cc3)c3ncn(-c4cccc(F)c4)c3n2)CC1 (stereo not given)
inactive: Potency [1] | Potency [2] | Potency [3] | Potency [14] | Potency [15] | Potency [8] | viability [9] 125% | Potency [16] | Potency [17] | Potency [18] | Potency [11] | Potency [13]

CN(C)c1cc(NC(=O)CNC(C)(C)C)c(O)c2c1C[C@@H]1C[C@H]3[C@H](N(C)C)C(=O)C(C(N)=O)=C(O)[C@@]3(O)C(=O)C1=C2O
inactive: Potency [1] | Potency [2] | Potency [3] | Potency [5] | Potency [7] | Potency [8] | Potency [16] | Potency [18] | Potency [11] | Potency [12] | Potency [13]
active: Potency [14] 18.7 µM | Potency [19] 13.2 µM

CC(=Cc1ccccc1)C=C1SC(=S)N(CC(=O)O)C1=O
inactive: Potency [1] | Potency [2] | Potency [3] | Potency [14] | Potency [5] | viability [9] 123% | Potency [16] | Potency [17] | Potency [18] | Potency [10] | Potency [11] | Potency [12] | Potency [13]

N#C[C@H]1C[C@H]2C[C@@H]2N1C(=O)[C@@H](N)C12CC3CC(CC(O)(C3)C1)C2
active: Potency [3] 4.18 µM | Potency [11] 0.0026 µM
inactive: Potency [1] | Potency [2] | Potency [4] | Potency [5] | Potency [15] | Potency [20] | Potency [8] | viability [9] 119% | Potency [16] | Potency [18]

CCCCCN(C)CCC(O)(P(=O)(O)O)P(=O)(O)O
inactive: Potency [1] | Potency [2] | Potency [3] | Potency [4] | Potency [15] | Potency [6] | Potency [16] | Potency [17] | Potency [18] | Potency [11] | Potency [12]

Nc1ncnc2c1ncn2[C@@H]1O[C@@H](CO)[C@H](O)[C@H]1O
inactive: Potency [1] | Potency [2] | Potency [3] | Potency [4] | Potency [5] | Potency [17] | Potency [18] | Potency [11]

COc1cc(Nc2ncc(F)c(Nc3ccc4c(n3)NC(=O)C(C)(C)O4)n2)cc(OC)c1OC
inactive: Potency [3] | Potency [16]
active: Potency [1] 1.18 µM | Potency [2] 1.66 µM | Potency [14] 6.62 µM | Potency [5] 0.833 µM | Potency [20] 4.69 µM | Potency [6] 0.743 µM | Potency [7] 6.62 µM | Potency [8] 1.87 µM | Potency [17] 1.66 µM | Potency [19] 0.59 µM | Potency [11] 1.05 µM

CC[C@H]1OC(=O)[C@H](C)[C@@H](O[C@H]2C[C@@](C)(OC)[C@@H](O)[C@H](C)O2)[C@H](C)[C@@H](O[C@@H]2O[C@H](C)C[C@H](N(C)C)[C@@H]2O)[C@](C)(O)C[C@@H](C)CN(C)[C@H](C)[C@@H](O)[C@]1(C)O
active: Potency [3] 18.7 µM | Potency [9] 16.6 µM | Potency [16] 9.35 µM | Potency [13] 18.7 µM
inactive: Potency [1] | Potency [2] | Potency [4] | Potency [5] | Potency [11]

c1cc(-c2sc(-c3ccncc3)c(-c3ccncc3)c2-c2ccncc2)ccn1
active: Potency [1] 8.33 µM | Potency [3] 26.4 µM | Potency [15] 3.32 µM | Potency [6] 5.26 µM | Potency [18] 11.8 µM | Potency [10] 9.35 µM | Potency [11] 14.8 µM
inactive: Potency [2] | Potency [5] | Potency [13]

CC1(C)CCC(CN2CCN(c3ccc(C(=O)NS(=O)(=O)c4ccc(NCC5CCOCC5)c([N+](=O)[O-])c4)c(Oc4cnc5[nH]ccc5c4)c3)CC2)=C(c2ccc(Cl)cc2)C1
active: Potency [1] 23.5 µM | Potency [2] 10.5 µM | Potency [3] 23.5 µM | Potency [14] 14.8 µM | Potency [5] 16.6 µM | Potency [20] 16.6 µM | Potency [6] 0.59 µM | Potency [7] 0.0148 µM | Potency [8] 5.26 µM | Potency [9] 20.9 µM | Potency [10] 7.43 µM | Potency [11] 16.6 µM | Potency [12] 0.148 µM

CO[C@@H](C(=O)N1Cc2[nH]nc(NC(=O)c3ccc(N4CCN(C)CC4)cc3)c2C1)c1ccccc1
inactive: Potency [2]
active: Potency [1] 11.8 µM | Potency [3] 20.9 µM | Potency [14] 20.9 µM | Potency [5] 6.62 µM | Potency [15] 18.7 µM | Potency [6] 0.332 µM | Potency [7] 6.62 µM | Potency [8] 8.33 µM | Potency [17] 20.9 µM | Potency [19] 0.0332 µM | Potency [11] 20.9 µM | Potency [12] 26.4 µM

Cc1ccc(C(=O)Nc2cccc(C(F)(F)F)c2)cc1Nc1nc(-c2cccnc2)nc2c1cnn2C
active: Potency [1] 14.8 µM | Potency [2] 16.6 µM | Potency [3] 18.7 µM | Potency [14] 18.7 µM | Potency [5] 26.4 µM | Potency [20] 16.6 µM | Potency [7] 10.5 µM | Potency [9] 14.8 µM | Potency [16] 8.33 µM | Potency [17] 4.69 µM | Potency [18] 10.5 µM | Potency [19] 11.8 µM | Potency [11] 9.35 µM | Potency [12] 20.9 µM | Potency [13] 18.7 µM
